Among the data in PubChem BioAssay (NCATS) are outcome and Potency values, retold here.

Records with an inconclusive call do not appear. The source made the active and inactive calls. Unless noted, calls follow the shape of the dose curve; as a rule, active = well fitted curve in the direction sought with a large enough effect; inconclusive = small, poorly fitted or top-dose-only effect, or another doubt; inactive = no such curve, though single readings can be large; an effect the other way counts as inactive or inconclusive.

Test [1] can be described thus: Cytometric Cell-Based qHTS for Inhibitors of the mTORC1 Signaling Pathway in MEF (Tsc2-/-, p53-/-) Cells (AID 2660).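 Also: Tsc2 and p53 null MEFs carrying empty vector with compound for 24 h; percent of cells above a phospho-rpS6 to PI ratio cutoff in each well; series mostly up to about 38 µM.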 The gist of the method:
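Immunofluorescence qHTS of rpS6 Ser235/236 phosphorylation: MEFs (Tsc2-/-, p53-/-) treated 24 h, 37 C, in DMEM + 10% FBS. Alexa-488 signal normalized to PI count, referenced to rapamycin (7.5 nM) and DMSO; PI cell number recorded for viability.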
Background: Quantitative high-throughput screening tests each substance at several concentrations.

A short description of test [2]: High Content Imaging Cell-Based qHTS for Inhibitors of the mTORC1 Signaling Pathway in MEF (Tsc2-/-, p53-/-) Cells (AID 2666).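 Also: percent of cells scored positive for phospho-rpS6 Ser235/236 immunostaining by imaging.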 The gist of the method:
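Inhibition of rpS6 phosphorylation is measured by immunofluorescence imaging in empty-vector Tsc2-/-, p53-/- mouse embryonic fibroblasts after 24 hrs compound exposure at 37 degree Celsius. Results are reported as % positive cells per well.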

Test [3] can be described thus: High Content Imaging Cell-Based qHTS for Inhibitors of the mTORC1 Signaling Pathway in MEF Cells (AID 2667). Also: potency is read from the fitted curve at half-maximal effect. The essentials: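 Fixed-cell imaging of phospho-S6 (Ser235/236, Alexa-488) after 24 hrs of compound treatment at 37 degree Celsius. Signal was normalized to Hoechst, and thresholds from the highest and lowest wells split cells into % active versus % non-active.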

A short description of test [4]: Validation screen for small molecules that induce DNA re-replication in MCF 10A normal breast cells (AID 463097). Also: nearly all actives have a fitted effect of over 60% in size. Also: potency is read from the fitted curve at half-maximal effect. The gist of the method:
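Read-out is Hoechst total nuclear intensity by fluorescence scanning imager, flagging increased high-DNA-content nuclei. Compounds were incubated with MCF 10A cells for 48 hr (37 C, 5% CO2) before 40 min staining.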

The target of test [5] is Ubiquitin carboxyl-terminal hydrolase 2 (Homo sapiens) (UniProt O75604). Briefly: qHTS Validation Assay for Inhibitors of Ubiquitin-specific Protease USP2a Using CHOP2 as the Reporter (AID 463106). The gist of the method: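 Inhibition is expressed relative to NEM as the full-inhibition control, with concentration-response curves classed by fit quality, magnitude and activity. Enzyme (USP2 core, 10nM) meets 25nM Ub-CHOP2 after compound preincubation; readings are taken at 60min.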

In test [6] the target is DNA polymerase III PolC-type (Bacillus subtilis (strain 168)) (UniProt P13267). As to the kind of experiment: qHTS Validation Assay for the Inhibitors of DNA Replication in Gram-Positive Bacteria (AID 485295).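 Also: reconstituted holoenzyme with PolC plus beta clamp SSB and primase; PicoGreen fluorescence of double-stranded DNA made on primed circular M13 template; series mostly up to about 57 µM.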 The gist of the method:
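Double-stranded DNA product detected by PicoGreen fluorescence after EDTA quench. Compound incubated with B. subtilis holoenzyme (PolC, beta subunit, SSB, primase) before substrate addition; primed replication of M13Gori with dNTPs and NTPs at room temperature; DMSO defines 0% inhibition.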

The target of test [7] is Tumor susceptibility gene 101 protein (Homo sapiens) (UniProt Q99816). As to the kind of experiment: qHTS Validation Assay for Iinhibitors of HIV-1 Budding by Blocking the Interaction of PTAP/TSG101 (AID 485342; calls by dose curve). The essentials:
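Fluorescence polarization of 50 nM FITC-PTAP peptide bound to 10 uM Tsg101 binding domain was read after 20 min room-temperature incubation with compounds, in 10 mM HEPES pH 7.5, 0.15 M NaCl, 0.01% Tween 20.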

Test [8] in a line: qHTS Validation Assay to Find Inhibitors of Chronic Active B-Cell Receptor Signaling (AID 485345; active = well fitted curve in the direction sought with a large enough effect in the main read-out, with a control signal flat, not every such curve was filed as active). The essentials:
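TMD8 ABC-DLBCL cells with dox-inducible green luciferase–IκBα fusion and red native luciferase; compounds 46 uM–3 nM, 4 h at 37C with doxycycline in 0.5% FBS IMDM. Green/red ratio normalized to basal and 10 uM MG-132.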

The nature of test [9]: Cytometry Cell-Based qHTS for Inhibitors of the mTORC1 Signaling Pathway in MEF cells (AID 2668).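 Also: Tsc2-/- p53-/- mouse embryonic fibroblasts stably re-expressing wild-type Tsc2; percent cells positive for phospho-rpS6 Ser235/236 relative to propidium iodide stain; series mostly up to about 38 µM.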 The essentials:
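Phospho-rpS6 (Ser235/236) immunofluorescence over PI signal, scored as % positive cells using thresholds from 7.5 nM rapamycin and DMSO wells, after 24 h compound exposure of WT-Tsc2-rescued Tsc2-/-, p53-/- MEFs. PI cell count recorded for viability.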

DNA polymerase III PolC-type (Bacillus subtilis (strain 168)), sequence (P13267 whole entry, looked up): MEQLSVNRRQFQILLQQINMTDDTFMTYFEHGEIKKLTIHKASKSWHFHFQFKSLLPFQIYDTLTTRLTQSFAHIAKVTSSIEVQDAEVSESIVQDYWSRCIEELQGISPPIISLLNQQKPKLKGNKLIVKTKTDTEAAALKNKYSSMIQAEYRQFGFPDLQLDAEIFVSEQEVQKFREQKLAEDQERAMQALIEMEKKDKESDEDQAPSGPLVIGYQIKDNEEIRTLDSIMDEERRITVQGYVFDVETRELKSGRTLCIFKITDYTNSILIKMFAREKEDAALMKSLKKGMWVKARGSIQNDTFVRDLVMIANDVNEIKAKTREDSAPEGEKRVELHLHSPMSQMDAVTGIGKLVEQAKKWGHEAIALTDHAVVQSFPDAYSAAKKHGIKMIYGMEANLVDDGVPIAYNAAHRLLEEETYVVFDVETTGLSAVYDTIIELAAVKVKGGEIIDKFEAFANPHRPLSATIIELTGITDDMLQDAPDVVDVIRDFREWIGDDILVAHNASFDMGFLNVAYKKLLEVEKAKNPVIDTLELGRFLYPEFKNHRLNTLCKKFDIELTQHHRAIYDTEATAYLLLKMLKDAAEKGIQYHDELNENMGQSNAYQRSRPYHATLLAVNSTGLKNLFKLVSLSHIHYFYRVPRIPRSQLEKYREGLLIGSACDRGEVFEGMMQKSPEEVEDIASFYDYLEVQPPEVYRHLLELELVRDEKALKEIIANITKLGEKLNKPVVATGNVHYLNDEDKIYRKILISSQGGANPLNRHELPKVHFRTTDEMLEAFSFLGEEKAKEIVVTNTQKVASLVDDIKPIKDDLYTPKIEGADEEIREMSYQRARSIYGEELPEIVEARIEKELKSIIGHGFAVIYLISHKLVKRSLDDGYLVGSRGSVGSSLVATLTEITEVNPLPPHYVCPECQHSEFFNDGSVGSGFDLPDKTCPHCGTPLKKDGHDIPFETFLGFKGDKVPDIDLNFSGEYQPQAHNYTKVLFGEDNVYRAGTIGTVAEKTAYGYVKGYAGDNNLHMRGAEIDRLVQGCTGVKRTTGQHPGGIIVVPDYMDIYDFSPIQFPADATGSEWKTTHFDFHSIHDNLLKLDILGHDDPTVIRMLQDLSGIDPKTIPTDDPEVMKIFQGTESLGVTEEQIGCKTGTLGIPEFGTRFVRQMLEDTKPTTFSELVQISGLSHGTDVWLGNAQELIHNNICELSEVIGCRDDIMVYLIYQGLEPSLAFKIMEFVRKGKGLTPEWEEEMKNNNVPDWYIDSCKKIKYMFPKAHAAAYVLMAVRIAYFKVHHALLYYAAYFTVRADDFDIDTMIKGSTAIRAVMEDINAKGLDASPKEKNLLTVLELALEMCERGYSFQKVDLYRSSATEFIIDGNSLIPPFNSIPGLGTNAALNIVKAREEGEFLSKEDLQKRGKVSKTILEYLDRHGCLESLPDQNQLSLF
Ubiquitin carboxyl-terminal hydrolase 2 (Homo sapiens), sequence (O75604 whole entry, looked up): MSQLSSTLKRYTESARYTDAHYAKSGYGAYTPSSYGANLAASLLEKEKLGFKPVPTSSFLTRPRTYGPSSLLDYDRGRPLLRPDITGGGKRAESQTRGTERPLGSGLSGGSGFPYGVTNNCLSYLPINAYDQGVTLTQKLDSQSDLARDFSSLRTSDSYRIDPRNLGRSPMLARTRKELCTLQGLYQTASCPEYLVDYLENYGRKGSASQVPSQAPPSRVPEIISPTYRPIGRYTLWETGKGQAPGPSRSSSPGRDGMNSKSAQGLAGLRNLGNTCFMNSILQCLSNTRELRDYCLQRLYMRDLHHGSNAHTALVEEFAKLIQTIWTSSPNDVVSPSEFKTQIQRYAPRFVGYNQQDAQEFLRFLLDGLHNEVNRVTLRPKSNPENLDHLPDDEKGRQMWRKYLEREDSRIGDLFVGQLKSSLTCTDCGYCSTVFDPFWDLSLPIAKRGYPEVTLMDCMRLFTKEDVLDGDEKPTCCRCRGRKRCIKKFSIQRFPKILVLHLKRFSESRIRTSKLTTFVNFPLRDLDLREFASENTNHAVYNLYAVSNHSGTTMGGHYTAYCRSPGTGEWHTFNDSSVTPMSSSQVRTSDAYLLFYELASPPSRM
Tumor susceptibility gene 101 protein (Homo sapiens), sequence (Q99816 whole entry, looked up, the tested form may be a part): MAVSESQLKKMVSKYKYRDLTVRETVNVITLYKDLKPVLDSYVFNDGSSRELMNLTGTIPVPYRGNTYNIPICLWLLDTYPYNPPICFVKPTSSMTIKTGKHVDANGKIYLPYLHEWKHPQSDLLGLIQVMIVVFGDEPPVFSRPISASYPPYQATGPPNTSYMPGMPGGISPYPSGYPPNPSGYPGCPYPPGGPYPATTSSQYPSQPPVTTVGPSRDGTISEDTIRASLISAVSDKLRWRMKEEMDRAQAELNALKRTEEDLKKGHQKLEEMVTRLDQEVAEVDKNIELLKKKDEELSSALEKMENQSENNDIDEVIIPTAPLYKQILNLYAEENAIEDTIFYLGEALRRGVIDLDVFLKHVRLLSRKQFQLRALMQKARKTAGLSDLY

For the molecule `O=C(O)[C@H]1NCCC[C@H]1C(=O)O`, the outcome in test [1], in test [7] and in test [8] was inactive. The Potency result in test [2], in test [3], in [4], in [5] and in [6] was “inactive” in each case.

Turning to `C/C(=C\c1ccc(C(=O)O)cc1)c1ccc2c(c1)C(C)(C)CCC2(C)C`, the molecule was called inactive in test [1] and in test [7]. Also, the Potency result in test [2], in test [3] and in test [6] was “inactive” in each case. In [4], the Potency was 11.2 µM (active).

In the case of `CC(C)C[C@H](NC(=O)C1OC1C(=O)O)C(=O)NCCCCN=C(N)N` (stereo partly drawn), the result in test [1], in test [7] and in [8] was inactive. For the same molecule, the Potency entry in test [2], in test [3], in test [4] and in test [6] was “inactive” each time.

On to `CNC(=O)c1cc2c(cn1)[nH]c1ccccc12`, for which the result in test [1] and in [7] was inactive. Besides, the Potency entry in test [2], in [3], in test [4], in test [5] and in [6] was “inactive” throughout.

Regarding `C=CCN1CCc2cc(O)c(O)cc2C(c2ccccc2)C1` (stereo not drawn), the molecule was called inactive in test [1], in test [7] and in test [8]. Besides, the Potency entry in [2], in test [3], in test [4], in test [5] and in test [6] was “inactive” in each case.

On to `CN(C)CCC(c1ccc(Br)cc1)c1ccccn1` (stereo not drawn), for which the call in test [1], in test [7] and in test [8] was inactive. The Potency result in [2], in test [3], in [4], in test [5] and in test [6] was “inactive” each time.

As to `CN1CCCC1CCOC(C)(c1ccccc1)c1ccc(Cl)cc1` (stereo not drawn), the outcome in test [1] and in [7] was inactive. For the same molecule, the Potency result in [2], in test [5] and in test [6] was “inactive” in each case. Besides, the Potency in [3] is 14.7 µM (active).

In the case of `C=CC[C@H](N)C(=O)O`, the outcome in [1] and in [8] was inactive. Moreover, the Potency entry in test [2], in test [3], in [4], in [5] and in test [6] was “inactive” each time.

Regarding `O=C(OCCN1CCOCC1)C1(c2ccccc2)CCCCC1`, the result in test [1], in test [7] and in test [8] was inactive. Further, the Potency result in [2], in test [3], in [4], in test [5] and in test [6] was “inactive” in each case.

As for `C[C@H](O)C(=O)C1=Nc2c(nc(N)[nH]c2=O)NC1`, the outcome in test [1] and in [8] was inactive. The Potency result in [2], in test [3], in test [4], in test [5] and in test [6] was “inactive” in each case.

As for `CC(N)(C(=O)O)c1ccc(C(=O)O)cc1` (stereo not drawn), the molecule was classed as inactive in [1], in test [7] and in test [8]. For the same molecule, the Potency entry in test [2], in [3], in test [4], in [5] and in [6] was “inactive” each time.

`CCCCCCCCCC[Si](C)(C)CCC(=O)NC(Cc1ccc(C)cc1)c1ccccc1` (stereo not drawn): the outcome in test [1], in test [7] and in test [8] was inactive. The Potency entry in test [2], in [3], in test [4], in test [5] and in [6] was “inactive” each time.

In the case of `Nc1nc2c(cnn2CCc2ccccc2)c2nc(-c3ccco3)nn12`, the molecule was classed as inactive in test [1] and in test [7]. For the same molecule, the Potency result in test [2], in [3], in test [5] and in test [6] was “inactive” each time.

As to `COC1(C2=NCCN2)COc2ccccc2O1` (stereo not drawn), the call in test [1], in test [7] and in test [8] was inactive. For the same molecule, the Potency result in [2], in test [3], in test [4], in test [5] and in [6] was “inactive” throughout.

As to `N=C(N)c1ccccc1`, the Potency entry in [2], in [3], in test [9], in test [4], in [5] and in test [6] was “inactive” each time. For the same molecule, the molecule was classed as inactive in test [7] and in [8].

Consider `CSC(=N)N`, for which the Potency result in test [2], in [3], in test [9], in [4], in [5] and in test [6] was “inactive” in each case. The molecule was classed as inactive in test [7] and in test [8].

For the molecule `CC(/C=C/c1cccc(Oc2ccc(F)cc2)c1)N(O)C(N)=O` (stereo not drawn), the Potency result in test [2], in test [3], in test [9], in [4], in test [5] and in test [6] was “inactive” each time. Also, the molecule was called inactive in test [7] and in [8].

Consider `Cn1cc(C(F)(F)F)nc1-c1ccc(OCC(O)CNCCOc2ccc(O)c(C(N)=O)c2)cc1` (stereo not drawn), for which the Potency result in [2], in [3], in [9], in test [4], in test [5] and in [6] was “inactive” throughout. The call in test [7] and in test [8] was inactive.

For the molecule `CC(N)=NCCCC[C@@H](N)C(=O)O`, the Potency result in [2], in test [3], in test [9], in [4], in test [5] and in [6] was “inactive” throughout. Besides, the call in test [7] and in test [8] was inactive.

With `Cc1nc2c(OCc3ccccc3)cccn2c1CC#N`, the Potency entry in [2], in test [3], in [9], in [4], in test [5] and in [6] was “inactive” in each case.

Consider `CC(C)(C)c1cc(/C=C(\C#N)C(N)=S)cc(C(C)(C)C)c1O`, for which the molecule was called inactive in test [1] and in test [7]. The Potency result in test [2], in test [5] and in test [6] was “inactive” in each case. Moreover, in test [4], the Potency is 3.16 µM (active).

In the case of `Cc1cccc(C(=O)NCN2CCN(c3ccccc3C#N)CC2)c1`, the molecule was called inactive in test [1] and in test [8]. Further, the Potency result in test [2], in test [3] and in test [5] was “inactive” in each case.

Take `OC1(c2ccc(Cl)cc2)CCN(Cc2c[nH]c3ccccc23)CC1`: the molecule was classed as inactive in test [1] and in test [7]. For the same molecule, the Potency entry in test [2], in test [4], in test [5] and in test [6] was “inactive” each time.

For the molecule `Oc1ccc(/C=C/c2ccc(/C=C/c3ccc(O)cc3)c(Br)c2)cc1`, the molecule was called inactive in test [1] and in [7]. In addition, the Potency result in [2], in [3], in [5] and in [6] was “inactive” throughout.

For the molecule `O[Si](CCCN1CCCCC1)(c1ccc(F)cc1)C1CCCCC1` (stereo not drawn), the call in test [1], in test [7] and in test [8] was inactive. Moreover, the Potency result in test [2], in [4], in test [5] and in [6] was “inactive” each time.

In the case of `NC1(C(=O)O)CCc2cc(C(=O)O)ccc21` (stereo not drawn), the Potency entry in test [2], in test [3], in test [9], in test [4], in test [5] and in [6] was “inactive” throughout. Besides, the result in test [7] and in test [8] was inactive.

With `CC(C)(C)c1ccc(/C=C/C(=O)Nc2ccc3c(c2)OCCO3)cc1`, the outcome in test [1] and in test [7] was inactive. Further, the Potency result in test [2], in test [3] and in test [5] was “inactive” throughout.

Consider `NC(=O)CC[C@H](N)C(=O)O`, for which the Potency result in test [2], in test [3], in test [9], in test [4], in test [5] and in test [6] was “inactive” in each case. Also, the outcome in [7] was inactive.
